Reference: PubChem BioAssay (EPA / NIEHS)
Inconclusive results are not listed. Active and inactive are the calls of the source. Rule for the calls: active = hit-call score of the fitted dose curve at least 0.9, where 1 is the maximum; inconclusive = response in the unintended direction; inactive = score below 0.9.

Key:
[1] = TOX21_p53_BLA_p2_viability: Viability Assessment in the Tox21 HCT-116 p53 Agonism Beta-lactamase Assay, Phase 2 (AID 2283591);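 note: compound exposure lasted 16 h at 37 °C; actives lower the ATP signal meaning cytotoxicity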
Summary of the method: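 Cytotoxicity readout: CellTiter-Glo ATP luminescence, 30 min at room temperature, after the beta-lactamase read. Cells were HCT116 exposed 16 h at 37C to compounds pin-transferred at 217-fold dilution from DMSO stocks.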

[2] = target: Cellular tumor antigen p53 (Homo sapiens) (UniProt P04637); assay: TOX21_p53_BLA_p2_ratio: Tox21 HCT-116 p53 Agonism Beta-lactamase Assay, Ratio, Phase 2 (AID 2283592)
Sequence of Cellular tumor antigen p53 (Homo sapiens) (P04637 whole entry, looked up): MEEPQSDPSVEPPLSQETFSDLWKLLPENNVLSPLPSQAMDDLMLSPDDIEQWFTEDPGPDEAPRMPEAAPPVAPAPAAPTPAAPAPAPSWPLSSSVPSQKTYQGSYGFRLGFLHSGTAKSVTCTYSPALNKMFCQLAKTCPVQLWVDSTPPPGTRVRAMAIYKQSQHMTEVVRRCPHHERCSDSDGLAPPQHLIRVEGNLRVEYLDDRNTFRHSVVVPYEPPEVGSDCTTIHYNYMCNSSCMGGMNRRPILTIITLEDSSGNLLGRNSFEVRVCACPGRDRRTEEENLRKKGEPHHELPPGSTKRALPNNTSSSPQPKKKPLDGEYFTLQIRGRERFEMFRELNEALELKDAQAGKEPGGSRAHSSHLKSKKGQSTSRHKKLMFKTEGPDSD
Summary of the method: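 Read-out is the blue/green (460/530 nm, 405 nm excitation) ratio after 2 h CCF4-AM loading, fitted as gain versus DMSO. Compounds, pinned at 217-fold dilution from DMSO stocks, stayed 16 h on HCT-116 beta-lactamase reporter cells seeded 5 h earlier.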

[3] = target: Cellular tumor antigen p53 (Homo sapiens) (UniProt P04637); assay: TOX21_p53_BLA_p3_ratio: Tox21 HCT-116 p53 Agonism Beta-lactamase Assay, Ratio, Phase 3 (AID 2283596)
Summary of the method: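 Cells were seeded at 4000/well, rested 5 h at 37C, then dosed with DMSO compound solutions (217-fold dilution) for 16 h. CCF4-AM substrate was loaded for 2 h at room temperature, and the 460/530 nm emission ratio was fitted for gain of signal versus DMSO.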

[4] = TOX21_p53_BLA_p4_viability: Viability Assessment in the Tox21 HCT-116 p53 Agonism Beta-lactamase Assay, Phase 4 (AID 2283597);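 note: hits lower the luminescence signal meaning cytotoxicity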
Summary of the method: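 Cytotoxicity as reduced cellular ATP (CellTiter-Glo luminescence, 30 min room temperature), measured in the same wells following the CCF4 FRET p53 reading. Human HCT-116 cells received compounds in DMSO (217-fold dilution) for 16 h.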

[5] = target: Cellular tumor antigen p53 (Homo sapiens) (UniProt P04637); assay: TOX21_p53_BLA_p5_ratio: Tox21 HCT-116 p53 Agonism Beta-lactamase Assay, Ratio, Phase 5 (AID 2283599)
Summary of the method: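 Beta-lactamase reporter ratio (blue 460 nm over green 530 nm, 405 nm excitation) after 2 h CCF4-AM loading, in HCT-116 cells exposed 16 h at 37 C to compounds pinned at 217-fold dilution. Increases relative to DMSO baseline scored.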

[6] = TOX21_p53_BLA_p5_viability: Viability Assessment in the Tox21 HCT-116 p53 Agonism Beta-lactamase Assay, Phase 5 (AID 2283600)
Summary of the method: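 Viability came from CellTiter-Glo ATP luminescence, read after 30 min at room temperature. Before this, HCT-116 p53-bla cells (4000/well) had 16 hours of compound exposure at 37C, with DMSO stocks diluted 217-fold on transfer.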

[7] = target: Cellular tumor antigen p53 (Homo sapiens) (UniProt P04637); assay: TOX21_p53_BLA_p4_ratio: Tox21 HCT-116 p53 Agonism Beta-lactamase Assay, Ratio, Phase 4 (AID 2283601)
Summary of the method: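 Signal is the blue/green (460nm/530nm) ratio of cleaved versus uncleaved CCF4-AM substrate, read after 2 h substrate loading. Cells were HCT116 carrying the p53-responsive beta-lactamase reporter, dosed 16 h at 37C, 5% CO2; CellTiter-Glo measured in parallel.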

Measured: AC50

CC1=Nc2ccccc2C1(C)C
not listed: [7]
inactive: all other assays above

CN=C(N)NC(=O)Nc1c(C)cccc1C
inactive: [1] | [2] | [3] | [4]

CCCCCCOc1ccccc1C(N)=O
not listed: [7]
inactive: all other assays above

NS(=O)(=O)c1cc2c(cc1C(F)(F)F)NCNS2(=O)=O
not listed: [7]
inactive: all other assays above

CCC(=O)OC/C=C/c1ccccc1
not listed: [6] | [7]
inactive: all other assays above

CCCOC(=O)C(C)O (stereo unspecified)
inactive: all assays above

C[N+](C)(C)CCOC(=O)CCC(=O)OCC[N+](C)(C)C
not listed: [6] | [7]
inactive: all other assays above

Nc1cc(Cl)c([N+](=O)[O-])cc1O
inactive: all assays above

CCCCNCCCC
not listed: [7]
inactive: all other assays above

C=CC1=C(C)C2=CC3=NC(=C(CC(=O)[O-])C4=NC(=C(C)C4=C([O-])[O-])C=c4[n-]c(c(C)c4CC)=CC1=N2)[C@@H](CCC(=O)[O-])[C@@H]3C.[Cu+2].[Na+].[Na+].[Na+]
inactive: all assays above

Clc1nnc(Cl)c2ccccc12
not listed: [7]
inactive: all other assays above

CN(C)CCOC(c1ccc(Cl)cc1)c1ccccn1 (stereo unspecified)
not listed: [6] | [7]
inactive: all other assays above

CC(=O)Oc1cccc(O)c1
not listed: [7]
inactive: all other assays above

ClC(Cl)(Cl)c1ccc(C(Cl)(Cl)Cl)cc1
not listed: [7]
inactive: all other assays above

NS(=O)(=O)c1cc2c(cc1Cl)NC=NS2(=O)=O
inactive: all assays above

c1ccc2cc(C3=NCCN3)ccc2c1
not listed: [6] | [7]
inactive: all other assays above

NCc1ccccc1CC(=O)N[C@@H]1C(=O)N2C(C(=O)O)=C(CSc3nnnn3CC(=O)O)CS[C@H]12
not listed: [7]
inactive: all other assays above

O=[N+]([O-])c1ccc2ncccc2c1
inactive: all assays above

Oc1cc(O)c2c(c1)O[C@H](c1ccc(O)c(O)c1)[C@H](O)C2
not listed: [7]
inactive: all other assays above

Cc1c(C(C)C)c(=O)n(-c2ccccc2)n1C
not listed: [7]
inactive: all other assays above

OCCCCCCO
not listed: [7]
inactive: all other assays above

NC(=O)[C@H]1O[C@@H](O)[C@H](O)[C@@H](O)[C@@H]1O
not listed: [7]
inactive: all other assays above

CS(=O)(=O)c1ccc([C@@H](O)[C@@H](CO)NC(=O)C(Cl)Cl)cc1
not listed: [7]
inactive: all other assays above

CCCCC1C(=O)N(c2ccccc2)N(c2ccc(O)cc2)C1=O (stereo unspecified)
active: [1] 19 µM | [2] 15.8 µM | [4] 17 µM | [5] 15.4 µM
inactive: [3] | [6]

CN(C)c1ccc(/C=C/c2ccc([N+](=O)[O-])cc2)cc1
inactive: [1] | [2] | [3] | [4]

O=S(=O)(O)C(F)(F)F
inactive: all assays above

CCc1ccc2c(c1)N(CC(C)CN(C)C)c1ccccc1S2 (stereo unspecified)
active: [1] 38.7 µM | [4] 36.2 µM
inactive: all other assays above

CO/N=C(\C(=O)N[C@@H]1C(=O)N2C(C(=O)[O-])=C(C[n+]3ccc(N)n3CCO)CS[C@H]12)c1csc(N)n1
not listed: [7]
inactive: all other assays above

CC(CN(C)C)C(C)(O)Cc1ccc(Cl)cc1 (stereo unspecified)
inactive: all assays above

CC(C)SCc1ccco1
not listed: [6] | [7]
inactive: all other assays above

Cc1cc(C)cc(N)c1
inactive: all assays above

CC(C)(C)C1(CCc2ccc(Cl)cc2)CO1 (stereo unspecified)
not listed: [7]
inactive: all other assays above

O=C(O)CCC(=O)c1ccc(-c2ccccc2)cc1
not listed: [7]
inactive: all other assays above

O=C(O)[C@@H]1C[C@H](CP(=O)(O)O)CCN1
not listed: [6] | [7]
inactive: all other assays above

CC1(C)CC(OC(=O)CCCCCCCCC(=O)OC2CC(C)(C)NC(C)(C)C2)CC(C)(C)N1
inactive: [1] | [2] | [3] | [4]

CCCCOC(=O)CC
not listed: [7]
inactive: all other assays above

OCC=CCO
not listed: [6] | [7]
inactive: all other assays above

CCN(CC)CCOc1ccc2nc(N(C)C)sc2c1
not listed: [7]
inactive: all other assays above

CCOc1ccc2nc(N)sc2c1
not listed: [7]
inactive: all other assays above

NCCNCCNCCN
inactive: all assays above

O=C(OCC(COC(=O)c1ccccc1)(COC(=O)c1ccccc1)COC(=O)c1ccccc1)c1ccccc1
active: [3] 54.3 µM
inactive: all other assays above

CCN(CC)C(C)=O
inactive: all assays above

FC(F)OC(Cl)C(F)(F)F (stereo unspecified)
inactive: all assays above

Cc1ncc(CO)c(CN)c1O
inactive: all assays above

CCCCN=C(N)N=C(N)N
inactive: all assays above

CNc1ccccc1
inactive: all assays above

O=C(Nc1ccc([N+](=O)[O-])cc1)Nc1ccc([N+](=O)[O-])cc1
inactive: all assays above

CN(C)c1ccc(C2(c3ccc(N(C)C)cc3)OC(=O)c3cc(N(C)C)ccc32)cc1
active: [2] 60.7 µM | [3] 13.5 µM | [7] 38.5 µM
inactive: all other assays above

C=C1C[C@@]23CC[C@H]4[C@@](C)(CCC[C@@]4(C)C(=O)O[C@@H]4O[C@H](CO)[C@@H](O)[C@H](O)[C@H]4O)[C@@H]2CC[C@]1(O[C@@H]1O[C@H](CO)[C@@H](O)[C@H](O[C@@H]2O[C@H](CO)[C@@H](O)[C@H](O)[C@H]2O)[C@H]1O[C@@H]1O[C@H](CO)[C@@H](O)[C@H](O)[C@H]1O)C3
inactive: all assays above

CC1(O)CCC(C(C)(C)O)CC1 (stereo unspecified)
inactive: all assays above

O=C(Nc1ccc(C(=O)O)c(O)c1)c1ccccc1
inactive: all assays above

O=C=Nc1ccc(Cc2ccc(N=C=O)cc2)cc1
inactive: all assays above

COc1ccc(OC)c(C(O)CNC(=O)CN)c1 (stereo unspecified)
inactive: all assays above

O=CC(=O)c1ccccc1
inactive: all assays above

CCCCCCCCCCCCCCCCCCCCCC(=O)Nc1ccn([C@@H]2O[C@H](CO)[C@@H](O)[C@@H]2O)c(=O)n1
active: [2] 19 µM | [3] 23 µM | [7] 14.3 µM
inactive: all other assays above

CCc1cccc2c3c([nH]c12)C(CC)(CC(=O)O)OCC3 (stereo unspecified)
inactive: all assays above

CC(C)NCC(O)COc1ccc(COCCOC(C)C)cc1 (stereo unspecified)
inactive: all assays above
